These results are taken from PubChem BioAssay (NCATS).

Assay [1] is described as follows: HepG2 cells viability qHTS for Zika virus inhibitors (AID 1347168). A digest of the protocol: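 Luminescent ATP readout (CellTiter Glo) after 30 min at 37 degrees C gives viability; cells in DMEM + 4% FBS were treated 24 to 48 hours with compound, following overnight attachment.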
Assay [2] deals with Lysine-specific demethylase 5B (Homo sapiens) (UniProt Q9UGL1). Kind of assay: Optimization screen for KDM5B Histone Demethylases FDH coupled qHTS against the LOPAC library (AID 1347166). A digest of the protocol:
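KDM5BDeltaAP (200nM final) in 50mM HEPES pH 7.5, 0.01% Tween-20 was preincubated with compound for 10 min at room temperature. A substrate mix of 12.5uM H3K4Me3, 25uM a-ketoglutarate, ascorbate, Fe2+, NAD+ and formaldehyde dehydrogenase was then added. NADH fluorescence (340/450 nm) was read initially and after 30 min.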

Assay [3] is described as follows: Tertiary RLuc qRT-PCR qHTS assay for Zika virus inhibitors (AID 1347169). Also: top concentration of the series differs between compounds; nearly all actives have a fitted effect of over 55% in size. A digest of the protocol: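 Luminescence read-out: live-cell Renilla luciferase substrate applied to infected Vero cells, signal measured after 1-1.5 hrs. Cells had received compound before ZIKV-RLuc (Cambodian strain, MOI 1-2) infection and were incubated 48-72 hrs at 37 degrees C.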
A short description of assay [4]: OV-KATE Cancer Cell Toxicity qHTS against the NCATS CANVASS Library (AID 1347345). The essentials: (§1)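 Viability was assessed by adding CellTiter-Glo reagent to treated cultures and reading luminescence after 15min at room temperature. Treatment lasted 72 h at 37 degrees C/5% CO2, using an 11-point series on 1000 cells/well.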
(qHTS replaces the single test concentration by a dilution series.)

The nature of assay [5]: HPAF-II Cancer Cell Toxicity qHTS against the NCATS CANVASS Library (AID 1347346). Also: potency is read from the fitted curve at half-maximal effect; nearly all actives have a fitted effect of over 55% in size. As to conditions: HPAF-II viability, CellTiter-Glo ATP luminescence, 72 h. A digest of the protocol: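 First, HPAF-II cells are plated (1000 cells/well) and held 4 h at 37 degrees C. Next, compounds are pin-transferred as an 11-point series. After 72 h, CellTiter-Glo is added and luminescence measured.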

Assay [6] in a line: UWB1.289 Cancer Cell Toxicity qHTS against the NCATS CANVASS Library (AID 1347347). Also: nearly all actives have a fitted effect of over 60% in size. A digest of the protocol: as §1
Assay [7] is described as follows: OV-SAHO Cancer Cell Toxicity qHTS against the NCATS CANVASS Library (AID 1347348). Also: nearly all actives have a fitted effect of over 55% in size. The source says: Natural products and their derivatives continue to be wellsprings of nascent therapeutic potential. However, many laboratories have limited resources for biological evaluation, leaving their previously isolated or synthesized compounds largely or completely untested. To address this issue, the Canvass library of natural products was assembled (https://tripod.nih.gov/canvass), in collaboration with academic and industry researchers, for quantitative high-throughput screening (qHTS) across a diverse set of cell-based and biochemical assays. The pure (>85% purity by liquid chromatography/mass spectrometry [LC/MS]) Canvass library of 346 natural products were submitted by 45 academic laboratories and companies around the world. […] The library was formatted into 1536-well plates and evaluated in 50 qHTS (in an 11-pnt concentration series) bioassays with broad scope of disease-relevant mechanisms. The resulting data set from 50 different assays was then systematically analyzed to identify overall trends and specific natural products with interesting biological activities. […]
Cancer Cell Toxicity protocol for cell lines COV-362, OV-KATE, OV-SAHO, UWB1.289, UWB1.289-WTBRCA1, HEK-293, HPAF-II, Panc-1005, SW1088, or U-118MG. […] Luminescence signal was acquired via the ViewLux plate reader (PerkinElmer) using a clear filter, 2 second exposure and 2x binning settings.

Assay [8] can be described thus: SW1088 Cancer Cell Toxicity qHTS against the NCATS CANVASS Library (AID 1347350). Also: nearly all actives have a fitted effect of over 75% in size. As to conditions: SW1088 viability, CellTiter-Glo luminescence, 72 h; at 38.3 µM (top of the series). A digest of the protocol: as §1
Assay [9] in a line: U-118MG Cancer Cell Toxicity qHTS against the NCATS CANVASS Library (AID 1347351). The essentials: as §1

Where “and” joins values, the source holds several entries; their conditions need not be identical. Equal entries are not always repeated. Records with an inconclusive call do not appear. A call without a number means that no potency is given here. Values without a mark were called inactive. Calls of active or inactive are those of the source. Calls follow the shape of the dose curve; as a rule, active = well fitted curve in the direction sought with a large enough effect; inconclusive = small, poorly fitted or top-dose-only effect, or another doubt; inactive = no such curve, though single readings can be large; an effect the other way counts as inactive or inconclusive.

Sequence of Lysine-specific demethylase 5B (Homo sapiens) (Q9UGL1 whole entry, looked up): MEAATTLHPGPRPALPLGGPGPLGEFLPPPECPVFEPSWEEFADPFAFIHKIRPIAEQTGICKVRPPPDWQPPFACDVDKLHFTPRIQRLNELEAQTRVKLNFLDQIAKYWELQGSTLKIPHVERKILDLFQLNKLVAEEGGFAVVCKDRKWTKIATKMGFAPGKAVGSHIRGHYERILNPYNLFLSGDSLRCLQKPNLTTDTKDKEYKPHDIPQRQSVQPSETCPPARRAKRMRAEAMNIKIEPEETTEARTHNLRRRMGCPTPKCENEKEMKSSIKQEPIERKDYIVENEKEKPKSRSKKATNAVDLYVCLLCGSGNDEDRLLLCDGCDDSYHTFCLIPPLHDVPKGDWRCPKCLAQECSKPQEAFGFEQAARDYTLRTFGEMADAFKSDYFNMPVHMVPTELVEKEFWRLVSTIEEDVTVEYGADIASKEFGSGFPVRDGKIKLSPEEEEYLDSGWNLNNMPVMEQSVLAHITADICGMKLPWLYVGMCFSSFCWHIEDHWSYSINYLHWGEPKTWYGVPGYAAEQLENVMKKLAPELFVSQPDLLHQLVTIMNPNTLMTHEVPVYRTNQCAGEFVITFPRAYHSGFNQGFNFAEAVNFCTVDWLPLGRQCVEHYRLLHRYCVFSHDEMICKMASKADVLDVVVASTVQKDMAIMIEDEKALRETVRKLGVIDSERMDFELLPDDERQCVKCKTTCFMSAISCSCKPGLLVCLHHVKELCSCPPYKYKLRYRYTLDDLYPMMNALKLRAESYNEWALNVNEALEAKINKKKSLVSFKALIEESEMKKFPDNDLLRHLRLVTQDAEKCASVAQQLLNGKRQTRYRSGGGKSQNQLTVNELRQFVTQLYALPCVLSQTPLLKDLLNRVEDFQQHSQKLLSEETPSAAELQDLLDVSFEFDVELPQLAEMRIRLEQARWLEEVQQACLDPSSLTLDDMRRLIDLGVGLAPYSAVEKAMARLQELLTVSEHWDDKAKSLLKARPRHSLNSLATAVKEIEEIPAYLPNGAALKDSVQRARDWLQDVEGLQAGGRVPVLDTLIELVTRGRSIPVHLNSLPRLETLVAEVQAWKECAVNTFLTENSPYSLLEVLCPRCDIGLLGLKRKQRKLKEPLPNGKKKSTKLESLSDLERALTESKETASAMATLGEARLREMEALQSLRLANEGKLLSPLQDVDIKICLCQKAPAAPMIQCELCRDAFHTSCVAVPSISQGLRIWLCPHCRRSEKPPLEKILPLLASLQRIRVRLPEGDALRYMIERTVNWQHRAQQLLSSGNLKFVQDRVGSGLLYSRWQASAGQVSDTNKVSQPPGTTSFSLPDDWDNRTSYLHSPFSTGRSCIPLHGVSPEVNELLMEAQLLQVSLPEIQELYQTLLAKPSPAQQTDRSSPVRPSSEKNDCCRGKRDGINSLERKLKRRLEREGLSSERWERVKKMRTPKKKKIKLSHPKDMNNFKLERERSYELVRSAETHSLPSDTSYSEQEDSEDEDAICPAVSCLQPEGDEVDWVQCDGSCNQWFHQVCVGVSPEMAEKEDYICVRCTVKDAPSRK

Take `O=C1Cc2cc(CCN3CCN(c4nsc5ccccc45)CC3)c(Cl)cc2N1`: the call in assay [1] was inactive.
Turning to `O=c1[nH]cc(F)c(=O)[nH]1`, the compound was classed as inactive in [2].
Turning to `CS(=O)(=O)Nc1ccc([N+](=O)[O-])cc1Oc1ccccc1`, the outcome in assay [2] was inactive.
As to `CC1COc2c(N3CCN(C)CC3)c(F)cc3c(=O)c(C(=O)O)cn1c23` (stereo not drawn), the compound was classed as inactive in [1]. Further, in assay [3], the Potency entry is “inactive”.
As to `Cc1ccccc1N1C(=O)c2cc(S(N)(=O)=O)c(Cl)cc2NC1C` (stereo not drawn), the result in assay [1] was inactive. In addition, the Potency result in assay [3] was “inactive”.
On to `Cn1c(=O)c2[nH]cnc2n(C)c1=O`, for which, in assay [2], the compound was called inactive.
In the case of `CN(Cc1cnc2nc(N)nc(N)c2n1)c1ccc(C(=O)N[C@@H](CCC(=O)O)C(=O)O)cc1`, in [1], the outcome was inactive. For the same compound, the Potency entry in assay [3] was “inactive”.
Turning to `CN1CCN(C2=Nc3cc(Cl)ccc3Nc3ccccc32)CC1`, in [2], the result was inactive.
`COc1cc2nc(N3CCN(C(=O)c4ccco4)CC3)nc(N)c2cc1OC`: in [1], the outcome was inactive.
As for `Cc1cn([C@H]2C=C[C@@H](CO)O2)c(=O)[nH]c1=O`, the compound was classed as inactive in assay [2].
With `O=c1c(O)c(-c2ccc(O)c(O)c2)oc2cc(O)cc(O)c12`, in [2], the compound was called inactive. Moreover, the activity change, negative = inhibition in assay [3] was 52.3% [at 5.25 µM] and 65.1% [at 0.997 µM].
As to `Nc1nc2c(ncn2COC(CO)CO)c(=O)[nH]1`, the call in assay [2] was inactive.
For `COc1ccc(C2CNC(=O)C2)cc1OC1CCCC1` (stereo not drawn), the result in assay [2] was inactive.
Same read-out and setting: the entry for `CCOC(=O)c1ncn2c1CN(C)C(=O)c1cc(F)ccc1-2` is “inactive”.
As to `Cc1cnc(C(=O)NCCc2ccc(S(=O)(=O)NC(=O)NC3CCCCC3)cc2)cn1`, the result in assay [2] and in assay [1] was inactive. For the same compound, in [3], the Potency entry was “inactive”.
Take `CC(C(=O)O)c1cccc(C(=O)c2ccccc2)c1` (stereo not drawn): the result in assay [2] was inactive.
For `COc1ccc2[nH]cc(CCNC(C)=O)c2c1`, the call in assay [4], in assay [6], in [7], in [8] and in assay [9] was inactive. The Potency in [5] was 5.95 µM (active).
